Results: PubChem BioAssay AID624263 (National Center for Advancing Translational Sciences (NCATS), 2012)
Hit rate of the full screen: of about 410,000 compounds, about 820 (0.2%) were called active. Roughly 2% stayed inconclusive and do not appear here. The call rests on the fitted dose curve; in most records, active means well fitted activation curve with a large enough effect; inconclusive means small, poorly fitted or top-dose-only effect; inactive means flat fitted curve, though single readings scatter; cell line not stated here. The list comes from a sample in which actives are over-represented; it also holds similar structures and randomly drawn compounds.

experiment: A Quantitative High throughput Screen to Identify Chemical Modulators of PINK1 Expression; details: PINK1 immunofluorescence, high-content cytometry, 24 h; series mostly up to 76.6 µM; activation (PINK1 increase): at the top concentration; further: nearly all actives have a fitted effect of over 65% in size; on activation (PINK1 increase): % of control where 0% means no effect
Procedure, shortened: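 Compound titrations (5 concentrations, 24 h) on a stable cell line; DMSO and CCCP controls. Endpoint: fixed-cell PINK1 immunofluorescence with mitochondrial, cell and nuclear markers, scanned by microplate cytometer.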
Potency means the concentration at half of the fitted maximal effect.

Compound | activation (PINK1 increase) | Potency
O=C(c1cccnc1)N1CCN(S(=O)(=O)c2cccs2)CC1 | 0.0275% (inactive) | –
O=c1c(-c2ccc(F)cc2)nc2cnc(N3CCOCC3)nc2n1-c1ccccc1 | 0.858% (inactive) | –
O=C(N/N=C/c1sc(N2CCCCC2)nc1-c1cccs1)c1cccnc1 | – | 20 µM (active)
COc1ccc(S(=O)(=O)N2CCC(C(=O)NCc3ccco3)CC2)cc1C | -0.254% (inactive) | –
CN(C)c1ccc(CN2CCOc3ccc(CN4CCC(O)(c5cccnc5)CC4)cc3C2)cc1 | -0.177% (inactive) | –
Cc1[nH]c2c(C(=O)NCC3Cc4cccc(-c5cccnc5)c4O3)cccc2c1C (centres undefined) | 1.19% (inactive) | –
CC(=O)c1ccc(NC(=O)C(C)NCc2ccc(Cl)cc2)cc1 (centres undefined) | 0.227% (inactive) | –
CC(=O)c1ccc(NC(=O)CSc2nnc(NC(=O)Nc3ccccc3)s2)cc1 | -0.057% (inactive) | –
O=C(c1cccc(Cn2cccn2)c1)N1CCOc2c(cc(-c3csc4ccccc34)cc2OC2CCOC2)C1 (centres undefined) | 0.191% (inactive) | –
O=C(CCc1ccccc1)Nc1ncc([N+](=O)[O-])s1 | – | 20 µM (active)
COc1ccc2cc(-c3nc(Cl)c4c5c(sc4n3)CC(C)CC5)c(=O)oc2c1 (centres undefined) | – | 15.8 µM (active)
CC1(C(=O)NCCc2c[nH]c3ccccc23)C=CC2(CCCCC2)N1C(=O)c1ccccc1 (centres undefined) | -0.269% (inactive) | –
O=C(Nc1ccc([N+](=O)[O-])cc1)c1cnn2c1NC(=C1CC1)C=C2C(F)F | -0.0813% (inactive) | –
CCc1noc(C)c1C(=O)NCCN1Cc2cc(OC)ccc2OC(CC)C1 (centres undefined) | -0.237% (inactive) | –
Cc1cnc(C)c(-c2cc(F)c3c(c2)CC(CNC(=O)c2cccc(Cn4cccn4)c2)O3)n1 (centres undefined) | 0.0853% (inactive) | –
N#C/C(=C/c1ccc(N2CCCCC2)o1)C(=O)NCCc1c[nH]c2ccccc12 | – | 11.2 µM (active)
Cc1cccc(CNC(=O)c2cnn(-c3nccc(-c4ccccc4F)n3)c2C2CC2)n1 | -0.292% (inactive) | –
Cc1ccc(C)c(NC(=O)C2CC(=O)N(C(C)C)C2)c1 (centres undefined) | 1.52% (inactive) | –
COc1ccc(Cl)cc1-c1cc(C(=O)Nc2cc(OC)c(OC)c(OC)c2)[nH]n1 | -1.2% (inactive) | –
Cc1cc(C(=O)NCC2Cc3cccc(-c4cncnc4)c3O2)c(C)o1 (centres undefined) | 0.573% (inactive) | –
CCc1nc2cc(C(=O)NCC3CCS(=O)(=O)C3)cc(NC(=O)c3ccccc3OC)c2n1C (centres undefined) | 0.746% (inactive) | –
Cc1ccnc(SCC(=O)Nc2cccc(S(=O)(=O)N3CCOCC3)c2)n1 | 1.18% (inactive) | –
CCC1(C2CCN(C(=O)c3cccc(F)c3F)CC2)NC(=O)N(CCc2scnc2C)C1=O (centres undefined) | 0.188% (inactive) | –
COCC(=O)Nc1cc(C(=O)N2CCCC(c3ccccc3)CC2)c2c(c1)nc(-c1ccncc1)n2C (centres undefined) | -0.433% (inactive) | –
COc1ccc(/C=C/c2ccccn2)cc1OC | 1.64% (inactive) | –
O=C(NN=Cc1ccccc1O)NN=Cc1ccccc1O | – | 0.891 µM (active)
O=C1CCN(Cc2ccc(-c3ccccc3)cc2)CCN1Cc1ccccn1 | 0.935% (inactive) | –

Compound | activation (PINK1 increase) | Potency
O=[N+]([O-])c1ccc(NS(=O)(=O)c2ccccc2)c(Cl)c1 | – | 39.8 µM (active)
COCC1CCCN(Cc2ccc3c(c2)CN(C(=O)c2ccnn2C)CCO3)C1 (centres undefined) | 0.143% (inactive) | –
CC(O)(COc1ccccc1)c1ccc2c(c1)CN(Cc1cn[nH]c1-c1ccc(F)cc1)CCO2 (centres undefined) | -0.0916% (inactive) | –
CCOC(=O)N1CCC(N2CCOc3ccc(CN4CCC(O)(c5cccnc5)CC4)cc3C2)CC1 | 0.385% (inactive) | –
CCCCn1c(SCC(=O)NCCc2ccc(OC)c(OC)c2)nc2c1c(=O)n(C)c(=O)n2C | – | 3.98 µM (active)
Cc1cnc(-n2ncc(C(=O)N3CCN(C(C)C)CC3)c2-c2ccco2)nc1-c1ccc(F)cc1 | 1.72% (inactive) | –
COc1ccc(OC)c2sc(N3CCN(C(=O)C4COc5ccccc5O4)CC3)nc12 (centres undefined) | -0.0279% (inactive) | –
Cc1ccc(NC(=O)COC(=O)C2CC2)cc1S(=O)(=O)N1CCOCC1 | 0.894% (inactive) | –
N#Cc1ccc(C(=O)Nc2nc(-c3cccs3)c(C(=O)C(F)(F)F)s2)cc1 | – | 6.31 µM (active)
CCCS(=O)(=O)NCc1c(C)ncc2c1CCN(C(=O)c1ccc(F)c(F)c1)C2 | 0.24% (inactive) | –
CCN(CC)/[N+]([O-])=N/OCOC(=O)Cc1c(C)n(C(=O)c2ccc(Cl)cc2)c2ccc(OC)cc12 | -1.4% (inactive) | –
CO[C@H]1[C@H](NC(=O)C(C)C)c2ccccc2C12CCN(Cc1cnc(N(C)C)s1)CC2 | 0.667% (inactive) | –
COc1ccc(-n2c(CNC(=O)c3cc(C(F)(F)F)ccc3Cl)nnc2SC)cc1 | -0.22% (inactive) | –
CC(C)S(=O)(=O)c1csc(NC(=O)Nc2ccc(Cl)cc2)c1Cl | – | 15.8 µM (active)
S=c1[nH]c(=S)c2n[nH]nc2[nH]1 | 0.817% (inactive) | –
Cc1cc(C)c(S(=O)(=O)NCCCN2CCOCC2)cc1Br | -1.42% [at 38.3 µM] (inactive) | –
CCCCn1c(SCC(=O)N2CCOCC2)nc2c1c(=O)n(C)c(=O)n2C | 2.85% (inactive) | –
C=COC(=O)N1CCN(/[N+]([O-])=N/Oc2ccc([N+](=O)[O-])cc2[N+](=O)[O-])CC1 | 1.32% (inactive) | –
COc1ccc2oc(=O)c(-c3cn4c(n3)sc3cc(OC)ccc34)cc2c1 | 2.47% (inactive) | –
CCC1CN(CCNC(=O)c2cccnc2C)Cc2cc(OC)ccc2O1 (centres undefined) | -0.526% (inactive) | –
N#Cc1cccc(-c2ccc3ncnc(NCc4cccs4)c3c2)c1 | -0.262% (inactive) | –
Cc1ccc(NC(=O)CCCNC(=O)c2ccc(Cl)cc2)cc1S(=O)(=O)N1CCCCC1 | 2.17% (inactive) | –
COc1ccccc1-c1ccnc(-n2ncc(C(=O)NCCc3ccncc3)c2C)n1 | 1.69% (inactive) | –
CN1CCN(c2ncc3nc(-c4ccc(Cl)cc4)c(=O)n(-c4ccccc4)c3n2)CC1 | 3.94% (inactive) | –
COc1cc(=O)n2c(c1C(=O)N(C)Cc1nonc1C)CCN(C(=O)c1ccc(C)cc1C)CC2 | -0.189% (inactive) | –
CCOC(=O)c1c(NC(=O)c2ccc(S(=O)(=O)N(CC)CC)cc2)sc2c1CCCCC2 | -1.12% (inactive) | –
COc1cc(=O)n2c(c1C(=O)NCc1ccco1)CCN(Cc1ccccc1)CC2 | -0.574% (inactive) | –

Compound | activation (PINK1 increase) | Potency
Cc1ccc(S(=O)(=O)NCCN2CCOCC2)cc1C | – | 14.1 µM (active)
CC(=O)Nc1ccccc1-c1nc(CNC(=O)c2ccc(Cl)cc2)c(C)o1 | 0.266% (inactive) | –
COc1ccc(C(=O)N2CCC3(CC2)CCN(c2ccccn2)CC3)cc1 | -0.552% (inactive) | –
CC(=O)c1cccc(NC(=O)CSc2nc3c(c(=O)[nH]2)CCC3)c1 | 1.26% (inactive) | –
Cn1nccc1C(=O)NCC1CCC2(CCN(Cc3c(O)ccc4ccccc34)CC2)O1 (centres undefined) | -0.145% (inactive) | –
Cc1ccc(-c2ccc(C(=O)N3CCc4nnc(CNC(=O)c5ccccc5)n4CC3)cc2)cc1 | 0.715% (inactive) | –
CC(C)c1cc(C(=O)N2CCOc3ccc(CN4CCC(Oc5cccnc5)CC4)cc3C2)n[nH]1 | 0.462% (inactive) | –
CCS(=O)(=O)Nc1cc(C(=O)N2C[C@@H](C)O[C@@H](C)C2)c2c(c1)nc(-c1ccccc1)n2C | 0.73% (inactive) | –
CCC(=O)Nc1cccc(NC(=O)CSc2nnc(-c3ccc(NS(C)(=O)=O)cc3)n2C)c1 | -1.24% (inactive) | –
C=C[C@](C)(O)CCC1C(=C)CCC2[C@@](C)(CO)CCC[C@@]12C (some centres undefined) | 6.03% (inactive) | –
CN(C)c1ccc(/C=N\Nc2ccc([N+](=O)[O-])cc2[N+](=O)[O-])cc1Cl | 0.417% (inactive) | –
Cc1cc(-c2ccnc(-n3ncc(C(=O)NCCc4ccncc4)c3C)n2)c(C)s1 | 0.637% (inactive) | –
COc1ccc(C2=NOC(C(=O)NCc3ccco3)C2)cc1OC (centres undefined) | – | 12.6 µM (active)
CN(Cc1cccc2ncccc12)C(=O)c1cnn(-c2nccc(-c3ccccc3F)n2)c1C1CC1 | -0.707% (inactive) | –
Cc1ccc(CNC(=O)Nc2nnc([C@H]3C[C@H](O)[C@@H](CO)O3)s2)cc1 | -0.0573% (inactive) | –
COc1ccc(C(F)(F)F)cc1NC(=O)c1sc2nc(-c3cccs3)ccc2c1N | 16.7% (inactive) | –
COc1ccc2c(c1)c(=Cc1ccc(N(C)C)cc1)c1cc(-c3ccccc3)[n+](C)n12 | -1.26% (inactive) | –
COCCCNC(=O)/C(C#N)=C/c1c(N2CCCCCC2)nc2ccccn2c1=O | 0.655% (inactive) | –
OC(COc1ccc(F)cc1Cl)CN1CCc2ccccc2C1 (centres undefined) | 1.72% (inactive) | –
COc1ccccc1-c1ccnc(-n2ncc(C(=O)NCCCN3CCOCC3)c2C)n1 | 0.284% (inactive) | –
CCOc1ccc2c(c1)cc(CN(C(=O)CC)C1CCCCC1)c1nnnn12 | -2.48% (inactive) | –
CC(C)(C(=O)NO)c1ccccc1 | 0.961% (inactive) | –
COC(=O)[C@@H]1C[C@H](NC(=O)c2ccccc2C(F)(F)F)CN1Cc1cccc(O)c1 | 0.0682% (inactive) | –
O=C1NC(CC(=O)N2CCC(n3c(C4CCC4)nc4cccnc43)CC2)c2ccccc21 (centres undefined) | -0.132% (inactive) | –
Cn1c(SCC(=O)Nc2cccc(O)c2)nnc1-c1ccc(S(=O)(=O)N2CCOCC2)cc1 | – | 14.1 µM (active)
